Source: PubChem BioAssay (National Center for Advancing Translational Sciences (NCATS))
Sampled rows, rich in hits. Any-hit rate of the full collection: about 7.2%.
HEK293 cAMP cs: counter-screen for TSHR agonists: cAMP increase in parental HEK293; parental HEK293 CNG cAMP sensor, membrane potential fluorescence; Potency, µM (doses to about 57.1 µM), without a hit: top-dose activation, usual class: activators; 73,000 compounds, 2.5% hits; also: % of control where 0% means no effect; nearly all actives have a fitted effect of over 55% in size
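Parental HEK 293 cells stably expressing a modified CNG channel (no TSHR) report cAMP rise as membrane depolarization. Membrane potential dye with 100 uM RO 20-1724 was loaded for 60 min at room temperature, then compound added for 30 min; fluorescence read at 590 nm.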
Tau fil binding: binders of human tau filaments; P10636; recombinant tau filaments, thioflavin S fluorescence, 15 h; filaments grown with octadecylsulfate alongside compound; Potency, µM (highest dose often 57.1 µM), for the others: top-dose activity change, negative = inhibition; 71,000 compounds, 2% hits; AID 596;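 also: % is scaled to controls: 0 for no effect and ±100 for the full control effect; actives lower thioflavin S fluorescence by blocking filaments or displacing dye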
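His-tagged recombinant human tau (exons 2, 3, 10; 1 uM final) fibrillized with 30 uM sodium octadecylsulfate, 15 h at 37 C, in pH 7.4 HEPES buffer with 10 uM thioflavine S and 5 mM DTT. Reduced ThS fluorescence (450/510 nm) marks activity.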
Luciferase inh: inhibitors of firefly luciferase. 72,000 compounds, 2.2% hits. purified firefly luciferase, luminescence, 8 min. Potency, µM (series often up to 57.1 µM), without a hit: at the highest dose activity change, negative = inhibition, actives largely listed as inhibitors; also: % is scaled to controls: 0 for no effect and ±100 for the full control effect; nearly all actives have a fitted effect of over 40% in size
Target sequence (P08659 whole entry, looked up): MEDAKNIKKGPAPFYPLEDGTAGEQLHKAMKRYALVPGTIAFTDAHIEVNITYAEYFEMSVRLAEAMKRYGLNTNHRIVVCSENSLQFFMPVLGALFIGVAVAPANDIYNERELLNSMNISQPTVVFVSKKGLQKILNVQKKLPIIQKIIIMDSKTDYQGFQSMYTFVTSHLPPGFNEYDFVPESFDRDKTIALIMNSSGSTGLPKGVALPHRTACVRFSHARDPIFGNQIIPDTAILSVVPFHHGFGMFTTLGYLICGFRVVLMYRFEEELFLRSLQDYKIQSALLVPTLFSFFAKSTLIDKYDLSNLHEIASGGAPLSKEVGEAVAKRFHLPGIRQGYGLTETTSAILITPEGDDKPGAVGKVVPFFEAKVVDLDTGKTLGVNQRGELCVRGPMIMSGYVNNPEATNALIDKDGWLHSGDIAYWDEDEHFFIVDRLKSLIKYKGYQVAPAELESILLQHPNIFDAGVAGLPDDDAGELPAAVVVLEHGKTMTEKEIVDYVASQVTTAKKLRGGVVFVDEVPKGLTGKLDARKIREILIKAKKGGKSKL
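Here, luciferase activity is measured as luminescence following an 8 min room-temperature reaction at 10 uM ATP, pH 7.2. Every library sample is titrated.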
ERK AVP block: inhibitors of vasopressin-stimulated ERK signaling pathway | Potency, µM (series often up to 57.5 µM), without a hit: top-dose activity, negative = inhibition, usual class: inhibitors | 72,000 compounds, 0.99% hits | AID 995 | HEK293-V1b, vasopressin-stimulated pERK AlphaScreen; also: % is scaled to controls: 0 for no effect and ±100 for the full control effect; nearly all actives have a fitted effect of over 55% in size
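HEK293 cells stably expressing V1b receptor, preincubated 30 min at 37 °C with compound, then stimulated 5 min with 25 nM vasopressin. Phospho-ERK by AlphaScreen SureFire after 5 h RT; normalized to DMSO and vasopressin; AC50 by Hill fit.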
TSHR ag: activates the human thyroid stimulating hormone receptor; 73,000 compounds, 0.48% hits; HEK293-CNG-TSHR cells (CNG channel as cAMP sensor), membrane potential dye, cAMP; AID 926; P16473; Potency, µM (top dose mostly 57.1 µM), for the others: at the top dose activation, usual class: activators; active = well fitted activation curve with a large enough effect in the main read-out, with a control signal flat, not every such curve was filed as active; inconclusive = small, poorly fitted or top-dose-only effect, or a change in a side signal; inactive = no such curve, though single readings can be large or run the other way; % of control where 0% means no effect;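 also: the control signal comes from parental cells without the receptor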
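cAMP rise detected as CNG-channel membrane depolarization by fluorescent dye (emission 590 nm), 30 min after compound, following 60 min dye loading containing 100 uM RO 20-1724 at room temperature. Cells: TSHR/CNG HEK 293, with parental CNG HEK 293 as control.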
PK Bst: pyruvate kinase (B. stearothermophilus) modulation; purified pyruvate kinase, luminescence ATP production; ribose 5-phosphate activator present at AC10; Potency, µM; 51,000 compounds, 1.2% hits; AID 361; in the data active = potency below about 11 µM; inconclusive = mostly about 12 µM to 25 µM;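 the screen sought inhibitors and activators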;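 also: scaled between full activation by ribose 5 phosphate and full inhibition by luteolin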
Active calls of the source: *; i = inactive; ? = inconclusive; . = not tested or not shown; [ ] = remark or other dose. Unless noted, calls follow the shape of the dose curve; as a rule, active = well fitted curve in the direction sought with a large enough effect; inconclusive = small, poorly fitted or top-dose-only effect, or another doubt; inactive = no such curve, though single readings can be large; an effect the other way counts as inactive or inconclusive. Potency is read from the fitted curve at half-maximal effect.

SMILES	HEK293 cAMP cs	Tau fil binding	Luciferase inh	ERK AVP block	TSHR ag	PK Bst
O=C(CSc1nnc(-c2ccccn2)n1Cc1ccco1)c1ccccc1	9%	8%	5%	6%	16%	>57
O=C(O)c1cccc(COc2ccc(CO)cc2Cl)c1	2%	-2%	1µM*	-1%	5%	0.95*
COCc1cc(C)nc2sc(C(=O)Nc3nccs3)c(N)c12	30%	193%	-13%	.	3%	.
CCN(CC)CC(=O)Nc1ccc2c(c1)Nc1ccccc1CC2	-19%	13µM*	-5%	5%	-14%	>57
COc1cccc(-c2nnc(SCC(=O)N(C(C)C)C(C)C)o2)c1	16µM*	3%	1%	10%	?	>57
CCOC(=O)N/C(N)=N/c1nc2ccccc2s1	23%[11.4 µM]	-2%[11.4 µM]	13µM*	?	8%[11.4 µM]	.
COc1cccc(-c2cncnc2NCCc2cnc[nH]2)c1	5%	-1%	1%[2.29 µM]	0%	0%	.
O=C(O)CCCC[C@H]1CCSS1	15%	-9%	-2%	-2%	10%	.
O=C(c1ccccc1)c1ccc(N2CCCC2)cc1	?	-17%	13µM*	-9%	?	.
CN(C)S(=O)(=O)c1ccc(Nc2ccc(O)c3c2C(=O)c2c([N+](=O)[O-])ccc(O)c2C3=O)cc1	-46%[11.4 µM]	1µM*	-10%[11.4 µM]	18%[11.5 µM]	?	.
CC1=CC2C(C(C)C)CCC(C)(O)C2CC1 (stereo not given)	.	.	.	-1%	.	.
CCOC(=O)c1cnc(-n2nc(C)cc2C)nc1NC(C)c1ccccc1 (stereo not given)	25µM*	48%	2%	-11%	?	>57
CN(C)c1ccc(C2=NOC(CN3C(=O)c4ccccc4S3(=O)=O)C2)cc1 (stereo not given)	-6%	?	16µM*	?	1%	.
CCCn1c(NC(=O)c2ccc(C)cc2)nc2ccccc21	25µM*	35%	-1%	1%	?	>57
CCCc1cc(C(=O)Nc2nccs2)cs1	17%	-14%	7.9µM*	-29%	7%	?
CCCCOc1cccc(OCCCC)c1C(=O)Nc1cc(C)on1	2µM*	-7%	0%	20%	?	>57
O=C(Cc1ccccc1)Nc1nc2ccc(Cl)cc2c2nc(-c3ccco3)nn12	?	3%	-2%	-14%	?	.
CCN1CCN(c2ncc3c(n2)CC(c2cc(OC)c(OC)c(OC)c2)CC3=O)CC1 (stereo not given)	10µM*	-5%	1%	14%	?	>57
c1ccc(-c2noc(-c3cccc4ccccc34)n2)cc1	20%	-16%	16µM*	97%	.	i
O=C1c2ccccc2C(Nc2ccc3c(c2)OCCO3)N1Cc1ccccc1 (stereo not given)	8%	20µM*	1%	.	32%	.
O=C(CSc1nnc(Cc2cccs2)n1C1CCCCC1)N1CCCc2ccccc21	13µM*	3%	1%	-25%	?	>57
Cc1cc(C(=O)NCc2ccccc2)no1	0%	0%	2%	4%	6%	>57
CCNc1nc(C)nc2c1oc1ccccc12	-1%	-19%	1%	6%	23%	>57
CN(C)C(=O)c1ccc(-c2ccc3ncnc(NCc4cccs4)c3c2)cc1	1%	-6%	-2%[2.29 µM]	32µM*	14%	.
O=C1c2ccc(Oc3ccc4c(c3)C(=O)N(CCCCO)C4=O)cc2C(=O)N1CCCCO	1%	0%	1%	20µM*	10%	>57
CCOC(=O)CN1CC23C=CC(O2)C(C(=O)Nc2ccc(OC)cc2OC)C3C1=O (stereo not given)	2%	-10%	2%	-2%	0%	.
CN(C)c1ccc(-c2ccc3ncnc(N4CCNCC4)c3c2)cc1	-16%	13µM*	0%[2.29 µM]	-27%	-2%	.
CSCC[C@H](NC(=O)CCn1nnc2ccccc2c1=O)C(=O)O	4%	-10%	-1%	-7%	1%	>57
Nc1ncnc2c1ncn2CCCCC(=O)O	6%[11.4 µM]	-4%[11.4 µM]	3%[11.4 µM]	-22%[11.5 µM]	-5%[11.4 µM]	.
COCC(=O)N1CCC2(CCCN(c3cccc(-c4ccccc4)c3)C2)CC1	8%	40%	-1%[11.4 µM]	?	18%	.
